Results: PubChem BioAssay (Tox21)
Inconclusive results are not listed. Activity calls are given as the source filed them. Unless noted, calls follow the shape of the full dose curve.

Key:
[1] = Nuclear factor erythroid 2-related factor 2/antioxidant responsive element (Nrf2/ARE) small molecule agonists: qHTS cell viability counter screen in human keratinocytes (AID 1919968; active = well fitted curve in the direction sought with a large enough effect in the repeat runs; an effect the other way counts as inactive or inconclusive; also: nearly all actives have a fitted effect of over 55% in size; also: potency is read from the fitted curve at half-maximal effect)
In short: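 Parallel cytotoxicity read: KeratinoSens HaCaT cells, compound treatment 23 h, viability by CellTiter-Fluor fluorescence 1 h post-reagent.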

[2] = molecular target: Gonadotropin-releasing hormone receptor (Homo sapiens) (UniProt P30968); assay: Human gonadotropin-releasing hormone receptor (GnRHR) small molecule agonists, calcium flux assay in GnRHR-HEK293 cells (AID 1920063); also: nearly all actives have a fitted effect of over 35% in size
Sequence of Gonadotropin-releasing hormone receptor (Homo sapiens) (P30968 whole entry, looked up): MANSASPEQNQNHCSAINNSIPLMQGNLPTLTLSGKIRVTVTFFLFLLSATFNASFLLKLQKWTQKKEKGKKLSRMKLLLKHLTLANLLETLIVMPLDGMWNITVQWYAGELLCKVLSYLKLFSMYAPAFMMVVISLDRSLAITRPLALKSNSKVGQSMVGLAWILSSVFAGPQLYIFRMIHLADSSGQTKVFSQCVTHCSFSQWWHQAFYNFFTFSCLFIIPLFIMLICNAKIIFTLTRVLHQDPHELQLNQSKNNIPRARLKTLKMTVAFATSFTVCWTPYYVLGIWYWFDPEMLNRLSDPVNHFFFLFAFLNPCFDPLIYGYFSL
In short: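 Calcium flux, agonist mode, human GnRHR stably integrated in HEK293; dye 1 h at 37 C before compound; Ex/Em=480/540 kinetic read, 3 min; 15 concentrations, triplicate.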

[3] = molecular target: KiSS-1 receptor (Homo sapiens) (UniProt Q969F8); assay: Human kisspeptin (KISS1R) small molecule agonists, calcium flux assay in KISS1R-HEK293 cells (AID 1920064; active = well fitted curve in the direction sought with a large enough effect in the repeat runs; an effect the other way counts as inactive or inconclusive)
Sequence of KiSS-1 receptor (Homo sapiens) (Q969F8 whole entry, looked up): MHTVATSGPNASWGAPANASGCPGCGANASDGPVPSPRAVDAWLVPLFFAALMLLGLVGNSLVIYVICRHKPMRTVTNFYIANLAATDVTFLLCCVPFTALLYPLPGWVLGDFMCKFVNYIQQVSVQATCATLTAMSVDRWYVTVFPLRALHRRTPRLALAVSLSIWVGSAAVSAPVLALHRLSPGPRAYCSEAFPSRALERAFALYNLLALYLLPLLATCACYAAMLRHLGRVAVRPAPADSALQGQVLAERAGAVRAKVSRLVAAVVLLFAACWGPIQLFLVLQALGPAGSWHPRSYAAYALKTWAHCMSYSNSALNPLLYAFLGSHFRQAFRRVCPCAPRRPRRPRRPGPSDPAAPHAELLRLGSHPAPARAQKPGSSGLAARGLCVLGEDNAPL
In short: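 Triplicate 15-concentration series were applied to dye-loaded human KISS1R HEK293 cells, and agonist-evoked calcium fluorescence was captured for 3 min.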

[4] = G protein-coupled receptor (GPCR) small molecule agonists, calcium flux assay: HEK293 wild type cell line counter screen (AID 1920065)
In short: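 Non-specific calcium responders were flagged by adding DMSO-dissolved compounds to dye-loaded cells and reading 480/540 nm fluorescence each second for 3 min; ATP served as positive control.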

[5] = p53 small molecule agonists, cell-based qHTS assay with human liver microsomes (AID 1963577)
In short: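 Compounds act here after metabolic activation: human liver microsomes and NADPH, both at 0.5 mg/mL final, were co-added to p53RE-bla cells. Incubation ran 16 h at 37 C, followed by LiveBLAzer detection.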

[6] = p53 small molecule agonists, cell-based qHTS assay with rat liver microsomes (AID 1963578)
In short: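 Read-out is beta-lactamase reporter fluorescence (LiveBLAzer, 2 h, room temperature, dark) in p53RE-bla cells treated 16 h at 37 C with compound, rat liver microsomes and NADPH, both 0.5 mg/mL final.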

[7] = p53 small molecule agonists, cell-based qHTS assay with rat liver microsomes: qHTS cell viability counter screen (AID 1963580); also: nearly all actives have a fitted effect of over 45% in size
In short: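 Cytotoxicity counter screen: intracellular ATP read by CellTiter-Glo luminescence in the p53 reporter wells. HCT-116 p53RE-bla cells were treated for 16 h at 37 C alongside rat liver microsomes and NADPH, each 0.5 mg/mL final.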

[8] = p53 small molecule agonists, cell-based qHTS assay: qHTS cell viability counter screen (AID 1963581); also: nearly all actives have a fitted effect of over 45% in size
In short: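 Multiplexed with the reporter read, a CellTiter-Glo step (30 min, room temperature) gauges ATP-based viability of HCT-116 p53RE-bla cells after 16 h compound incubation at 37 C.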

[9] = p53 small molecule agonists, cell-based qHTS assay (AID 1963582; active = well fitted activation curve with a large enough effect in the signal ratio in the repeat runs, not every such curve was filed as active; the % refers to the signal ratio; also: potency is read from the fitted curve at half-maximal effect)
In short: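 Beta-lactamase reporter cells (p53RE-bla) treated with compounds for 16 h at 37 C; FRET substrate, 2 h, room temperature; fluorescence intensity.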

[10] = molecular target: 5-hydroxytryptamine receptor 2A (Homo sapiens) (UniProt P28223); assay: 5-hydroxytryptamine receptor 2A (HTR2A) small molecule antagonists, cell-based qHTS assay (AID 1963586); also: nearly all actives have a fitted effect of over 45% in size; also: potency is read from the fitted curve at half-maximal effect
Sequence of 5-hydroxytryptamine receptor 2A (Homo sapiens) (P28223 whole entry, looked up): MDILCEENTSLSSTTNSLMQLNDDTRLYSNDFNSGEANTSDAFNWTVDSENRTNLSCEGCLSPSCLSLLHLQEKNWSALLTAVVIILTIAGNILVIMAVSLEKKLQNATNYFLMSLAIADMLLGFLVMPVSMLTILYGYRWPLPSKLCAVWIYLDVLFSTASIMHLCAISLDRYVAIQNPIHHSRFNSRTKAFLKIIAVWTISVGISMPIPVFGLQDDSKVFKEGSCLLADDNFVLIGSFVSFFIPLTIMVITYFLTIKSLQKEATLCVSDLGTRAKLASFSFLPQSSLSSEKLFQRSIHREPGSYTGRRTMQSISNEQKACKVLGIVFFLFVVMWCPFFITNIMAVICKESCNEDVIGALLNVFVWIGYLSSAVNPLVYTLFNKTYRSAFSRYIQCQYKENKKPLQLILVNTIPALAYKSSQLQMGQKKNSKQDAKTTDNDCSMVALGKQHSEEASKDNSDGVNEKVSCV
In short: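 CHO cells stably expressing human HTR2A were plated for 18 h at 37 C, then loaded with calcium dye for 1 h. Compounds were preincubated 5 min at room temperature before DOI (4 nM solution) was added. Kinetic fluorescence was read for 3 min.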

[11] = molecular target: 5-hydroxytryptamine receptor 2A (Homo sapiens) (UniProt P28223); assay: 5-hydroxytryptamine receptor 2A (HTR2A) small molecule agonists, cell-based qHTS assay (AID 1963587); also: nearly all actives have a fitted effect of over 30% in size; also: potency is read from the fitted curve at half-maximal effect
In short: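 Kinetic calcium-flux fluorescence (2 min, 1 sec intervals) after compound addition in agonist mode. HTR2A-CHO cells were cultured 18 h, then dye-loaded 1 h at 37 C.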

[12] = molecular target: Muscarinic acetylcholine receptor M1 (Homo sapiens) (UniProt P11229); assay: Cholinergic receptor muscarinic 1 (CHRM1) small molecule agonists, cell-based qHTS assay (AID 1963589); also: nearly all actives have a fitted effect of over 35% in size
Sequence of Muscarinic acetylcholine receptor M1 (Homo sapiens) (P11229 whole entry, looked up): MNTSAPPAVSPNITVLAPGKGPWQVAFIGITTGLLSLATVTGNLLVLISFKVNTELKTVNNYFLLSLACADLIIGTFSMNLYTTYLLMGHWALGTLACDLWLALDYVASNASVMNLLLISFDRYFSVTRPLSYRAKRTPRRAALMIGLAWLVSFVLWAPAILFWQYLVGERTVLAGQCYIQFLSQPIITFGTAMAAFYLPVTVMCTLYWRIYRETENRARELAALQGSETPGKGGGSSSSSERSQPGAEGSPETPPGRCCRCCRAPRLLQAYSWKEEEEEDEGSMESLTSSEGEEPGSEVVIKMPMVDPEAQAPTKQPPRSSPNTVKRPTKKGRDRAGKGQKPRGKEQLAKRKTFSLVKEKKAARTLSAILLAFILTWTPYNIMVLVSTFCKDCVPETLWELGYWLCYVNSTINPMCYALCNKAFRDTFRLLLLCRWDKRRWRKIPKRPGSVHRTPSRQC
In short: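 qHTS, 15-point titration, 3 independent runs: compounds pin-transferred onto dye-loaded CHRM1-CHO cells (human M1), calcium fluorescence followed every second to detect agonism.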

[13] = molecular target: Beta-2 adrenergic receptor (Homo sapiens) (UniProt P07550); assay: Adrenergic beta2 receptor (ADRB2) small molecule antagonists, cell-based qHTS assay (AID 1963592); also: nearly all actives have a fitted effect of over 50% in size; also: potency is read from the fitted curve at half-maximal effect; as to activity change, negative = inhibition: series mostly up to about 92 µM
Sequence of Beta-2 adrenergic receptor (Homo sapiens) (P07550 whole entry, looked up): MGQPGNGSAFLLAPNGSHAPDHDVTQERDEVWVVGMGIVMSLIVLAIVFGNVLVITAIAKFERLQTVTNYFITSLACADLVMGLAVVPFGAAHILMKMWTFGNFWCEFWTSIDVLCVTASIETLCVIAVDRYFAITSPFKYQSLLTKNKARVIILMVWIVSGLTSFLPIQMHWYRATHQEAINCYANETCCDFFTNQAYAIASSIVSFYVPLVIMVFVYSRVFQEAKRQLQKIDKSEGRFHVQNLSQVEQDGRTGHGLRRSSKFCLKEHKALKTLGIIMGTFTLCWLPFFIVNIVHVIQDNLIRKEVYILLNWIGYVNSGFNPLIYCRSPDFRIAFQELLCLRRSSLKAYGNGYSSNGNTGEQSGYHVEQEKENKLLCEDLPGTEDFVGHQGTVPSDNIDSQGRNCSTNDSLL
In short: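 Assay format: CHO-ADRB2 cells, 18-20hr seeding at 37C/5% CO2, then compound plus 1nM isoproterenol agonist mix for 0.5hr RT. Homogeneous time-resolved fluorescence cAMP detection after 1hr, expressed as 665/615 nm ratio.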

[14] = molecular target: Beta-2 adrenergic receptor (Homo sapiens) (UniProt P07550); assay: Adrenergic beta2 receptor (ADRB2) small molecule agonists, cell-based qHTS assay (AID 1963593);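 also: CHO cells stably overexpressing human ADRB2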
In short: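 CHO cells stably over-expressing ADRB2 were plated overnight at 37C, then dosed with compounds plus a stimulation mix containing 100uM IBMX and 25uM Ro-20-1724 for 0.5hr at room temperature. cAMP was measured by HTRF competition, 1hr.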

[15] = molecular target: D(2) dopamine receptor (Homo sapiens) (UniProt P14416); assay: Dopamine D2 receptor (DRD2) small molecule agonists, cell-based qHTS assay (AID 1963594); also: nearly all actives have a fitted effect of over 35% in size
Sequence of D(2) dopamine receptor (Homo sapiens) (P14416 whole entry, looked up): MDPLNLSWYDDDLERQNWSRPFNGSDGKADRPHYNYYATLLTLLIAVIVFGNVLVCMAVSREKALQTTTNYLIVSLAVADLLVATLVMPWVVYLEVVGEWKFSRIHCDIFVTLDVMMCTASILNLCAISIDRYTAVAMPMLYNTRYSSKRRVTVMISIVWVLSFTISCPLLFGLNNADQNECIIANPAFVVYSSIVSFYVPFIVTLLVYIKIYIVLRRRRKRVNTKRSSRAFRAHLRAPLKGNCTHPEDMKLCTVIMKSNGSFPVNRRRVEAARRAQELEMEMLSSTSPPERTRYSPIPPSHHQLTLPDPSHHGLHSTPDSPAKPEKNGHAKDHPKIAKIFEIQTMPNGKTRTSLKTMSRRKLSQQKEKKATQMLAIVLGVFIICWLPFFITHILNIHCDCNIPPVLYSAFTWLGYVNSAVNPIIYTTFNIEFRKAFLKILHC
In short: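 cAMP accumulation in DRD2-HEK293 cells measured by HTRF after 1 h detection; compounds added 10 min before NKH477 (200nM […]) forskolin-analogue stimulation, 30 min at room temperature, with Ro20-1724 present at 0.1 mM final.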

[16] = p53 small molecule agonists, cell-based qHTS assay with human liver microsomes: qHTS cell viability counter screen (AID 1963579); also: nearly all actives have a fitted effect of over 45% in size
In short: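 Cells carrying the p53 response-element beta-lactamase reporter are treated for 16 h at 37 C with test compounds in the presence of human liver microsomes and NADPH (both 0.5 mg/mL final); ATP-based CellTiter-Glo luminescence then reports viability.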

[17] = cAMP Responsive Elements (CRE) small molecule agonists, cell-based qHTS assay (AID 1963590)
In short: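 Quantitative HTS for CRE agonists: HEK 293T CRE-bla cells, overnight plating, 3 h compound incubation at 37 C/5% CO2, then 2 h room-temperature LiveBLAzer B/G FRET substrate loading.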

[18] = cAMP Responsive Elements (CRE) small molecule antagonists, cell-based qHTS assay (AID 1963591; active = well fitted inhibition curve with a large enough effect in the signal ratio in the repeat runs, not every such curve was filed as active; the % refers to the signal ratio; also: potency is read from the fitted curve at half-maximal effect)
In short: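 Fluorescence intensity from cleaved LiveBLAzer B/G substrate (2 h, room temperature) quantified CRE-bla activity in HEK 293T cells exposed 3 h to compound with 0.25 uM final NKH477.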

[19] = molecular target: D(2) dopamine receptor (Homo sapiens) (UniProt P14416); assay: Dopamine D2 receptor (DRD2) small molecule antagonists, cell-based qHTS assay (AID 1963595; active = well fitted inhibition curve with a large enough effect in the signal ratio in the repeat runs, with a control signal flat; the % refers to the signal ratio; also: potency is read from the fitted curve at half-maximal effect)
In short: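 Cells were plated and grown for 24 h at 37 °C. Ro20-1724 (0.1 mM final) went in first, then compound for 10 min. NKH477 (200 nM) with quinpirole (12 nM) followed for 30 min at RT, then HTRF detection reagents for 1 h.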

[20] = molecular target: Muscarinic acetylcholine receptor M1 (Homo sapiens) (UniProt P11229); assay: Cholinergic receptor muscarinic 1 (CHRM1) small molecule antagonists, cell-based qHTS assay (AID 1963588); also: nearly all actives have a fitted effect of over 40% in size; also: potency is read from the fitted curve at half-maximal effect
In short: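 Compounds were tested at 15 concentrations in three independent runs. Dye-loaded CHRM1-CHO cells were exposed 5 min at room temperature before stimulation by acetylcholine added at 50nM. Intracellular calcium was read kinetically on FDSS for 3 min.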
% is scaled to controls: 0 for no effect and ±100 for the full control effect.

CCC(Cc1ccccc1)(C(=O)c1ccc(N2CCOCC2)cc1)N(C)C (stereo not given)
inactive: Potency [1] | Potency [2] | outcome [3] | outcome [4] | Potency [5] | Potency [6] | Potency [7] | Potency [8] | Potency [9] | Potency [10] | Potency [11] | Potency [12] | Potency [13] | Potency [14] | Potency [15]

CCOC(=N)CC(=O)OCC
inactive: Potency [1] | Potency [2] | outcome [3] | outcome [4] | Potency [5] | Potency [16] | Potency [7] | Potency [8] | Potency [10] | Potency [11] | Potency [12] | Potency [17] | Potency [18] | Potency [13] | Potency [15] | Potency [19]

O=C1OC(O)C(C(Cl)Cl)=C1Cl (stereo not given)
inactive: Potency [2] | outcome [3] | outcome [4] | Potency [5] | Potency [6] | Potency [7] | Potency [8] | Potency [10] | Potency [11] | Potency [20] | Potency [12] | Potency [15] | Potency [19]
active: Potency [1] 63 µM | Potency [18] 44.6 µM

C#CCOC(=O)[C@@H](C)Oc1ccc(Oc2ncc(Cl)cc2F)cc1
inactive: Potency [1] | Potency [2] | outcome [3] | outcome [4] | Potency [5] | Potency [6] | Potency [7] | Potency [9] | Potency [10] | Potency [11] | Potency [20] | Potency [12] | Potency [18] | Potency [13] | Potency [15] | Potency [19]

Nc1ccn([C@@H]2O[C@H](CO)[C@@H](O)C2(F)F)c(=O)n1
active: Potency [9] 0.199 µM
inactive: Potency [1] | Potency [2] | outcome [3] | outcome [4] | Potency [5] | Potency [6] | Potency [16] | Potency [7] | Potency [17] | Potency [18] | Potency [19]

CCCCCCCCOc1ccc(C(=O)O)cc1
inactive: Potency [1] | Potency [2] | outcome [3] | outcome [4] | Potency [5] | Potency [6] | Potency [16] | Potency [7] | Potency [11] | Potency [20] | Potency [18] | Potency [13] | Potency [14] | Potency [15] | Potency [19]

COC(=O)C1CC(=O)C(C(=O)OC)CC1=O (stereo not given)
inactive: activity change, negative = cytotoxicity [1] 2.06% [at 8.39 µM] | activation [3] 0.0459% [at 6.97 µM] | activation [4] -0.0233% [at 5.23 µM] | activation [5] -0.316% [at 5.99 µM] | activation [6] -0.919% [at 5.99 µM] | activity change, negative = cytotoxicity [16] -6.82% [at 5.99 µM] | activity change, negative = cytotoxicity [7] -4.56% [at 5.99 µM] | activity change, negative = cytotoxicity [8] -4.07% [at 5.99 µM] | activation [9] -3.72% [at 5.99 µM] | activity, negative = inhibition [10] 1.92% [at 5.62 µM] | activation [11] 7.2% [at 7.02 µM] | activity, negative = inhibition [20] 62.7% [at 5.58 µM] | activation [12] 0.037% [at 6.97 µM] | activation [17] 0.379% [at 8.39 µM] | activity change, negative = inhibition [18] -7.12% [at 8.39 µM] | activity change, negative = inhibition [13] 3.63% [at 8.39 µM] | activation [15] -0.218% [at 8.39 µM] | activity change, negative = inhibition [19] -0.133% [at 8.38 µM]

CCCCC/C=C/CC(=O)OC
inactive: Potency [1] | Potency [2] | outcome [4] | Potency [16] | Potency [7] | Potency [8] | Potency [9] | Potency [10] | Potency [11] | Potency [20] | Potency [12] | Potency [17] | Potency [13] | Potency [15] | Potency [19]

CC(C)(C)OC(=O)N1C[C@@H](F)C[C@H]1C(=O)O
inactive: Potency [1] | Potency [2] | outcome [3] | Potency [5] | Potency [6] | Potency [16] | Potency [7] | Potency [8] | Potency [9] | Potency [10] | Potency [11] | Potency [20] | Potency [12] | Potency [17] | Potency [18] | Potency [13] | Potency [15] | Potency [19]

CCCc1ncc(C(=O)O)s1
inactive: Potency [1] | Potency [2] | outcome [3] | outcome [4] | Potency [6] | Potency [16] | Potency [7] | Potency [8] | Potency [9] | Potency [10] | Potency [11] | Potency [20] | Potency [12] | Potency [17] | Potency [15] | Potency [19]

CN=C(N)NC(=O)Nc1c(C)cccc1C
inactive: Potency [1] | outcome [3] | outcome [4] | Potency [5] | Potency [6] | Potency [16] | Potency [7] | Potency [8] | Potency [9] | Potency [20] | Potency [17] | Potency [18] | Potency [13] | Potency [15] | Potency [19]
active: Potency [11] 6.74 µM

Cc1ccc(C(=O)c2ccccc2)cc1
inactive: Potency [1] | Potency [2] | outcome [3] | Potency [5] | Potency [6] | Potency [16] | Potency [7] | Potency [8] | Potency [9] | Potency [10] | Potency [11] | Potency [12] | Potency [13] | Potency [14] | Potency [15] | Potency [19]

COc1ccccc1NC(=O)c1cc2ccccc2cc1O
active: Potency [10] 21.1 µM | Potency [13] 54.5 µM
inactive: Potency [1] | Potency [2] | outcome [3] | Potency [6] | Potency [16] | Potency [8] | Potency [11] | Potency [20] | Potency [15] | Potency [19]

OC[C@H]1O[C@@H](O[C@@H]2[C@@H](CO)O[C@](O)(CO)[C@H]2O)[C@H](O)[C@@H](O)[C@H]1O
inactive: Potency [1] | Potency [2] | outcome [3] | Potency [5] | Potency [6] | Potency [16] | Potency [7] | Potency [8] | Potency [9] | Potency [11] | Potency [12] | Potency [17] | Potency [18] | Potency [13] | Potency [14] | Potency [15] | Potency [19]

CN1CCC(=C2c3ccccc3CCc3sccc32)CC1
inactive: Potency [1] | Potency [2] | outcome [3] | Potency [5] | Potency [6] | Potency [16] | Potency [7] | Potency [9] | Potency [12] | Potency [17] | Potency [15]
active: Potency [20] 0.0145 µM | Potency [19] 11.9 µM
